According to PubChem BioAssay (Tox21):
Records with an inconclusive call do not appear. A call without a number means that no potency is given here. Active and inactive are the calls of the source. Calls come from the whole dose curve; as a rule, active = well fitted cell-killing curve with a large enough effect in the repeat runs; inconclusive = weak or mixed curves, or effect the other way; inactive = no such curve, though single readings can be large or run the other way.

Experiment: qHTS assay to identify small molecule antagonists of the vitamin D receptor (VDR) signaling pathway - cell viability counter screen (AID 743225); note: nearly all actives have a fitted effect of over 50% in size
Conditions: VDR-bla HEK293T viability, CellTiter-Glo luminescence, 16 h; series mostly up to 61 µM
Summary of the method: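 Cytotoxicity counter screen read by CellTiter-Glo luminescence (30 min, room temperature) in the same wells as the VDR-bla antagonist readout. HEK 293T VDR-UAS-bla cells had 16 h at 37C with compound and 3 nM (final) 1-alpha,25-dihydroxyvitamin D3, then 2 h with FRET substrate.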

Compound | Potency
C#CCOC(=O)[C@@H](C)Oc1ccc(Oc2ncc(Cl)cc2F)cc1 | inactive
O=C(O)C(c1ccc(Cl)cc1)c1ccc(Cl)cc1 | inactive
CCCCOC(=O)c1ccccc1C(=O)OCC(CC)CCCC (centres undefined) | inactive
CC(=O)[C@@]1(O)CC[C@H]2[C@@H]3C[C@H](C)C4=CC(=O)CC[C@]4(C)[C@H]3CC[C@@]21C | inactive
CC(C)NCC(O)COc1ccc(CC(N)=O)cc1 (centres undefined) | inactive
O=C(Nc1ccccc1)OCC(CN1CCCCC1)OC(=O)Nc1ccccc1 (centres undefined) | inactive
CCCCCCCCCCCCC(=O)O | inactive
CCOC(=O)C1=NN(c2ccccc2)C(=O)C1 | inactive
Cc1cc(O)ccc1N | inactive
c1ccc(CNCc2ccccc2)cc1 | inactive
c1ccc(-c2nc[nH]c2-c2ccccc2)cc1 | inactive
CCCCOC(O)CC (centres undefined) | inactive
CC(=O)/C=C/C1C(C)=CCCC1(C)C (centres undefined) | inactive
CC[C@H](C)[C@@H](C(=O)O)n1sc2ccccc2c1=O | inactive
CCOc1nc2cccc(C(=O)O)c2n1Cc1ccc(-c2ccccc2-c2nn[nH]n2)cc1 | inactive
O=C1CCCCCO1 | inactive
CCN(CC)CCc1nc(-c2ccccc2)no1 | inactive
O=C(O)/C=C/c1cnc[nH]1 | inactive
O=C(O)c1cn(C2CC2)c2cc(Cl)c(F)cc2c1=O | inactive
CCOc1ccc2[nH]cc(C(=O)NCc3ccccc3)c(=O)c2n1 | inactive
CC(C)=CCCC(C)CC=O (centres undefined) | inactive
CNS(=O)(=O)Cc1ccc2[nH]cc(CCN(C)C)c2c1 | inactive
OCCC1CCCCN1 (centres undefined) | inactive
O=S1(=O)N=C(O)c2ccccc21 | inactive
